Giardia FBPA inh – inhibitors of Giardia lamblia fructose-1,6-bisphosphate aldolase | A8B2U2 | purified Giardia FBPA | Potency, µM (top dose mostly 59.6 µM), for the others: top-dose activity, negative = inhibition, actives largely listed as inhibitors | hit rate 0.71% among 290,000 | AID 2451; note: % is set by controls: 0 for no effect and ±100 for the full control effect; nearly all actives have a fitted effect of over 55% in size
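Giardia FBPA (40 nM reagent) was preincubated 10 min at RT with compound (up to 57.5 uM final), then substrate plus GAPDH/TPI/NAD/arsenate coupling system with diaphorase/resazurin was added; resorufin fluorescence (525/598 nm) was read after 20 min.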
TbPYK inhibitor – inhibitors of Trypanosoma brucei pyruvate kinase; TbPYK enzyme, Kinase-Glo Plus ATP luminescence, 45 min; Potency, µM (series often up to 76.8 µM), inactives show top-dose activity, negative = inhibition, usual class: inhibitors; hit rate 0.12% among 410,000; note: % is set by controls: 0 for no effect and ±100 for the full control effect; nearly all actives have a fitted effect of over 50% in size
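Assay buffer: 50 mM TEA pH 7.2, 100 mM KCl, 10 mM MgCl2, 0.05% BSA, 0.01% Tween-20. Pyruvate kinase from T. brucei plus substrate met compound, then ADP (130 uM final). Luminescence was read post 45 min RT.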
LmPK inhibitor – inhibitors of Leishmania mexicana pyruvate kinase. Q27686. purified LmPK, Kinase-Glo ATP luminescence, 1 h. Potency, µM (top dose mostly 57.5 µM), without a hit: top-dose activity change, negative = inhibition, usual class: inhibitors. hit rate 0.37% among 290,000; note: % is set by controls: 0 for no effect and ±100 for the full control effect
Target sequence (Q27686 whole entry, looked up): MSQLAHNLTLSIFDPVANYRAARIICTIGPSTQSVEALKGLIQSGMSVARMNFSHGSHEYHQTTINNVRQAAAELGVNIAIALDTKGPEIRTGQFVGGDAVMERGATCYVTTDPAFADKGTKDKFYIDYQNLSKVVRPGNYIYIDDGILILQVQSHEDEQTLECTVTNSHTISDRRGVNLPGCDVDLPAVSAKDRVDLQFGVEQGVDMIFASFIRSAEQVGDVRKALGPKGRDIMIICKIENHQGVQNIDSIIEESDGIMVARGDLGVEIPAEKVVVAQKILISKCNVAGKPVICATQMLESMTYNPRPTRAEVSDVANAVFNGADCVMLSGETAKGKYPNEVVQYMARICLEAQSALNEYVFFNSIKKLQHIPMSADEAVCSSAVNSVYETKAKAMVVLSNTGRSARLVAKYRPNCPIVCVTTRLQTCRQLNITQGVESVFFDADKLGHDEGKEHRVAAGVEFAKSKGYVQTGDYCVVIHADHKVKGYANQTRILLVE
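0.1 nM LmPK, 0.5 mM PEP, 0.1 mM ADP; 50 mM imidazole pH 7.2, 7 mM MgCl2, 50 mM KCl; 1 h RT. Kinase-Glo luminescence readout, normalized to no-enzyme (full inhibition) and uninhibited wells.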
RE007 growth inh – less growth of the S. pombe RE007 Vpr strain; S. pombe RE007 Vpr strain, BacTiter-Glo ATP luminescence, 24 h; Potency, µM (highest dose often 92.2 µM), for inactives: at the top dose activity change, negative = less growth, actives largely listed as inhibitors; hit rate 0.21% among 360,000; active = well fitted falling curve with a large enough effect; inconclusive = small, poorly fitted or top-dose-only effect; inactive = no such curve, though single readings can be large or run the other way; note: % is set by controls: 0 for no effect and ±100 for the full control effect; nearly all actives have a fitted effect of over 50% in size
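Fission yeast strain RE007, carrying one chromosomally integrated HIV-1 vpr copy, was seeded at OD 0.01 in PMG+AL medium with 23 nL pinned compound. After 24 h at 30 °C and 99% humidity, viability was read by BacTiter-Glo luminescence.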
SARS PLP yeast – SARS-CoV PLP inhibition in yeast | S. cerevisiae expressing SARS-CoV PLpro, growth rescue | Potency, µM (doses to about 32.9 µM), for the others: top-dose activity, positive = growth rescue, most hits filed as activators | AID 485353 | hit rate 0.19% among 330,000; calls by dose curve; note: 0% is about no effect; nearly all actives have a fitted effect of over 55% in size
* marks the source's active call; other numbers are inactive results; u = inconclusive; x = no result shown; [ ] = dose if it differs, or a comment. This is a sample that favours compounds with a hit; in the whole collection about 1.1% have one here. Unless noted, calls come from the whole dose curve; as a rule, active = well fitted curve in the direction sought with a large enough effect; inconclusive = small, poorly fitted or top-dose-only effect, or another doubt; inactive = no such curve, though single readings can be large; an effect the other way counts as inactive or inconclusive. Potency is the fitted concentration of half-maximal effect.

SMILES | Giardia FBPA inh | TbPYK inhibitor | LmPK inhibitor | RE007 growth inh | SARS PLP yeast
O=S1(=O)CCN(Cc2csc(-c3cccs3)n2)CC1 | 0% | -29% | u | -12% | 1%
CCOc1ccccc1NC(=O)Cn1nnc2sc(-c3ccccc3)cc2c1=O | x | -4% | x | x | x
COc1ccc(-n2nc3cc(N)c(Br)cc3n2)cc1 | 1% | -17% | 6% | -4% | 0%
CCOc1cc(/C=N/N=C2/NC(=O)C(CC(=O)O)S2)ccc1OCc1ccccc1Cl (stereo unspecified) | 29% | -16% | 22µM* | -11% | 0%
S=C(Nc1ccc(Cl)cc1)c1nc2ccccc2[nH]1 | u | -18% | -24% | 6.3µM* | -42%
COc1ccc2[nH]c3c(=O)n(CCCCC(=O)N4CCCC4)c(=S)[nH]c3c2c1 | 4% | u | 2µM* | -6% | 1%
Oc1ccc(/C=N/Nc2nccnc2Cl)cc1 | -19% | u | 5µM* | u | -12%
CCOC(=O)C(C)/C(C)=N\Nc1ccc([N+](=O)[O-])cc1[N+](=O)[O-] (stereo unspecified) | 2% | 0% | 3% | 1% | -1%
O=C(OCC1OC(OC(=O)c2cc(O)c(O)c(OC(=O)c3cc(O)c(O)c(O)c3)c2)[C@@H](OC(=O)c2cc(O)c(O)c(OC(=O)c3cc(O)c(O)c(O)c3)c2)C(OC(=O)c2cc(O)c(O)c(OC(=O)c3cc(O)c(O)c(O)c3)c2)C1OC(=O)c1cc(O)c(O)c(OC(=O)c2cc(O)c(O)c(O)c2)c1)c1cc(O)c(O)c(OC(=O)c2cc(O)c(O)c(O)c2)c1 (stereo partly specified) | 3.5µM* | u | x | x | x
O=C(Cn1c(=O)n(Cc2nc(-c3ccccc3)no2)c(=O)c2ccccc21)Nc1cccc(Cl)c1 | x | -1% | x | x | x
CCOc1ccc(-n2c(CCc3ccccc3)n[nH]c2=S)cc1 | 4% | 3.2µM* | u | 13% | -2%
C/C(=N\NC(=O)c1n[nH]c2c1CCC2)c1ccco1 | 2% | u | 16µM* | -9% | -7%
S=C(NCCc1ccccc1)Nc1nccs1 | x | -15% | x | -3% | 1%
CCCCCCCCCCCCCCCCCCNC(=O)OC1CCN(C(=O)OC[C@H](COC(=O)N(Cc2cccc[n+]2CC)C(=O)c2ccccc2OC)OC)CC1 | x | 3% | x | x | x
Nn1cnnc1N/N=C\c1ccc(-c2ccccc2[N+](=O)[O-])o1 | 1.8µM* | -3% | -2% | -9% | -24%
O=C(CSc1ncn[nH]1)Nc1c(F)cc(F)cc1Br | -3% | 1% | 2% | 17% | -1%
Cc1noc(C)c1C(=O)N1CCC[C@@]2(CCN(C(=O)Nc3cccc(F)c3)C2)C1 | 9% | 1% | x | x | x
Cc1nnc(SC2CC(=O)N(c3ccccc3)C2=O)s1 (stereo unspecified) | -6% | -6% | 5% | 40µM* | -94%
Cc1ccc2onc(CC(=O)N3CCN(c4cccc(Cl)c4)CC3)c2c1 | x | -3% | x | x | x
COc1ccc(C2Nc3ccccc3C(=O)N2O)cc1OC (stereo unspecified) | 4% | -4% | 1% | 10% | -1%
CN(C)[C@H]1C(=O)C(C(=O)NCN2CCCC2)=C(O)[C@]2(O)C(=O)C3=C(O)c4c(O)cccc4[C@@](C)(O)[C@H]3C[C@@H]12 | 4.5µM* | 0%[33.2 µM] | x | x | x
Oc1ccc(NCc2ccccc2OCc2ccccc2F)cc1 | 13µM* | u | 1% | -27% | 1%
Cc1c(Cl)cccc1N1CCn2c1nc1c2c(=O)n(CC(=O)O)c(=O)n1C | x | 4% | x | x | x
COc1ccc(NC(=O)Cn2c(=O)n(Cc3ccco3)c(=O)c3sc4ccccc4c32)cc1Cl | x | -5% | x | x | x
CCCSc1ncc(Cl)c(C(=O)Nc2c(C(=O)Nc3ccc(C)cc3)oc3ccccc23)n1 | x | 4% | x | x | x
SMILES | Giardia FBPA inh | TbPYK inhibitor | LmPK inhibitor | RE007 growth inh | SARS PLP yeast
CCOC(=O)c1cc(-c2ccc(F)cc2)n(CC(=O)NCc2ccc(OC)cc2)c1C | x | 7%[15.4 µM] | x | x | x
COc1ccc(-n2nc3cc(C)c(N)c(Br)c3n2)cc1 | 7.1µM* | u | u | 0% | -3%
COc1ccccc1/C=N/NC(=O)CC(=O)NCc1ccccc1 | 18µM* | 6% | 1% | -11% | -3%
CCN(CC)CCNC(=O)c1c(C)[nH]c(/C=C2\C(=O)Nc3ccc(F)cc32)c1C | x | 2% | x | x | x
Cc1[nH][nH]c(=O)c1C(c1ccc(-c2ccccc2C(=O)O)o1)c1c(C)[nH][nH]c1=O | 7.9µM* | -12% | 3% | -20% | 1%
CCN(CC)C(=O)c1ccc(NC(=O)c2cccc(F)c2)cc1 | 3% | -9% | 28µM* | 4% | 1%
Clc1ccc2c(SCC3CO3)c3ccccc3nc2c1 (stereo unspecified) | x | -20% | x | 1µM* | x
O=c1c(Br)ccc(Br)cc1Br | x | -16% | x | 2.2µM* | x
COc1cc2c(C#N)c(N3CCCC3)nc(N)c2c(N)n1 | 1.3µM* | 2% | 4% | -5% | -5%
Cc1nn(-c2ccc(N3CCCC3)nn2)c(C)c1CCC(=O)N1CCN(c2ccc(F)cc2)CC1 | x | 2% | x | x | x

Screening data (PubChem BioAssay)
